Bioassay records (PubChem)
HTT ATP protect – Huntington cell model cytoprotection by ATP luminescence. PC12 HTT-Q103 induced, cytoprotection, ATP luminescence, 40 h. AID 1471. 230,000 tested, 0.14% active. Potency, µM (titrated, usually from 56.4 µM), for inactives: cytoprotection (ATP increase), hits mostly activators; further: potency means the concentration at half of the fitted maximal effect; % of control where 0% means no effect; nearly all actives have a fitted effect of over 45% in size
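Readout: ATPlite luminescence (ATP level). Model: stable PC12, inducible Htt exon1 Q103-GFP. Inducer: tebufenozide, 100 nM final. Compounds: dose series. No G418 in medium.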
GoLoco inh red – inhibitors of human Gai1-RGS12 GoLoco interaction (red fluorophore); P63096; 230,000 tested, 0.44% active; Gai1:RGS12 GoLoco peptide FP, rhodamine, 10 min; Potency, µM (doses to about 61.6 µM), for inactives: at the highest dose activity, negative = inhibition, most hits filed as inhibitors; AID 880; active means well fitted inhibition curve with a large enough effect, not every such curve was filed as active; inactive means no such curve, though single readings can be large or run the other way; further: potency means the concentration at half of the fitted maximal effect; on the % scale 0 is the no-effect control and ±100 the full control effect; nearly all actives have a fitted effect of over 30% in size
Target sequence (P63096 whole entry, looked up): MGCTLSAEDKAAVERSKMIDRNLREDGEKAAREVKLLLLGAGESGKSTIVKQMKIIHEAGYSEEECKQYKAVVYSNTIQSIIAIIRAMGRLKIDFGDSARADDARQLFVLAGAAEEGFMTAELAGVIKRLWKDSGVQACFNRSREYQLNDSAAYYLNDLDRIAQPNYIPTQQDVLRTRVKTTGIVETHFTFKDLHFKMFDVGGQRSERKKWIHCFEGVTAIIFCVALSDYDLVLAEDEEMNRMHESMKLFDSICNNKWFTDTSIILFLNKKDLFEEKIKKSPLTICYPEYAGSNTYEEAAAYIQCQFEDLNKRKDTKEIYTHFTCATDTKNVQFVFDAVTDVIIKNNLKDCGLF
HttQ103 aggreg – inhibitors of mutant huntingtin aggregate formation in PC12 cells | PC12 HttQ103-GFP aggregates, Acumen cytometry, 40 h | Potency, µM (top dose mostly 46.1 µM), for inactives: at the top dose activity change, negative = inhibition, most hits filed as inhibitors | 220,000 tested, 1.1% active; further: potency means the concentration at half of the fitted maximal effect; on the % scale 0 is the no-effect control and ±100 the full control effect; nearly all actives have a fitted effect of over 60% in size
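Inducible Q103 Huntingtin exon 1–GFP PC12 line, 1500 cells/well in phenol red free DMEM with 5% equine and 5% calf serum. Tebufenozide 100 nM induced expression; compounds titrated; aggregates quantified by cytometry.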
KDM4E inh – JMJD2E (human) inhibition; AID 2147; B2RXH2; JMJD2E catalytic domain, FDH-coupled NADH fluorescence (FDH is formaldehyde dehydrogenase); Potency, µM (titrated, usually from 57.1 µM), for inactives: top-dose activity change, negative = inhibition, usual class: inhibitors; 230,000 tested, 1.6% active; active means well fitted inhibition curve with a large enough effect, not every such curve was filed as active; inconclusive means small, poorly fitted or top-dose-only effect, or another doubt; inactive means no such curve, though single readings can be large or run the other way;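 further: potency means the concentration at half of the fitted maximal effect; 0% = wells with enzyme and -100% = buffer wells without enzyme; nearly all actives have a fitted effect of over 50% in size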
VDR inhibitor – blocks the human vitamin D receptor; Potency, µM, for the others: max response, negative = inhibition, usual class: inhibitors; P11473; VDR-SRC2-3 peptide fluorescence polarization, 2 h; 400,000 tested, 0.93% active; AID 504847; further: potency means the concentration at half of the fitted maximal effect; on the % scale 0 is the no-effect control and ±100 the full control effect
Target sequence (P11473 whole entry, looked up): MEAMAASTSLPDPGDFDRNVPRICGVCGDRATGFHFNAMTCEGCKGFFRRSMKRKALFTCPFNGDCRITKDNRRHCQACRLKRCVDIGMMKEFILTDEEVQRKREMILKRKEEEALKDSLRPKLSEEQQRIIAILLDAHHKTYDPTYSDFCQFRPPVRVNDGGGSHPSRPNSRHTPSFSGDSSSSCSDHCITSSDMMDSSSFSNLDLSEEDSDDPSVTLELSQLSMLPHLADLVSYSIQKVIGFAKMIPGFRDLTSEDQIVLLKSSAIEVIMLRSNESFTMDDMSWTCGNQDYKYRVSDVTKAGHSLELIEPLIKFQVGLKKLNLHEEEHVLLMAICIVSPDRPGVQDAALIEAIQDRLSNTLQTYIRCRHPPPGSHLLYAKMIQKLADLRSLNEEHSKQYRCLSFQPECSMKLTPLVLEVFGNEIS
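FP read-out; VDR + SRC2-3 coactivator peptide; 23 nl compound by pintool; 2 h RT incubation; reagents held at 4 deg C, protected from light.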
Coupling enz – counter-screen for Giardia aldolase inhibitors: coupling enzyme system; activity change, negative = inhibition, % at 58.2 µM, hits read low; coupling enzyme system counterscreen, AmpLite Red fluorescence; 290,000 tested, 0.67% active; in the data active means activity change below about -30%; further: on the % scale 0 is the no-effect control and ±100 the full control effect
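Counterscreen of the coupled detection system alone, without aldolase: glyceraldehyde-3-phosphate coupling enzymes plus AmpLite Red readout. Compounds at 57.5 uM final, 10 min RT preincubation, 20 min RT reaction, fluorescence 525/598 nm.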
Numbers without * were called inactive; ? = inconclusive; nt = no result given; [ ] = remark or other dose. Compounds with a hit are over-represented: about 2.3% of the library has one in this group of screens. Unless noted, the call rests on the fitted dose curve; in most records, active means well fitted curve in the direction sought with a large enough effect; inconclusive means small, poorly fitted or top-dose-only effect, or another doubt; inactive means no such curve, though single readings can be large; an effect the other way counts as inactive or inconclusive.

SMILES	HTT ATP protect	GoLoco inh red	HttQ103 aggreg	KDM4E inh	VDR inhibitor	Coupling enz
CCN(CC)Cc1c(O)c(Cl)cc2c(C)c(C)c(=O)oc12	9%	1%	4%[9.22 µM]	?	9%	-1
Cc1ccc(NC(=O)c2ccco2)c(NC(=O)c2ccccc2)c1	nt	nt	nt	nt	2%	6
CN1CCN(C(=O)CSc2nnc(COc3ccc(Cl)cc3)o2)CC1	nt	nt	nt	nt	-2%	-1
CCCCCCCn1ccc(=N)cc1	-54%	16µM*	1.1µM*	-11%	21%	1
O=[N+]([O-])c1cc2no[n+]([O-])c2cc1N1CCCCC1	nt	nt	nt	nt	40µM*	nt
CC1CCN(C(=O)c2ccc(N3CCOCC3)c([N+](=O)[O-])c2)CC1	nt	nt	nt	nt	3%	nt
Cc1ccc(-c2nc(-c3cc4cccc(OCc5cccc(F)c5)c4oc3=O)no2)cc1	nt	nt	nt	nt	-4%	nt
Cc1cc(C)cc(NC(=O)NCCn2nnc3cc(S(=O)(=O)N(C)C)ccc32)c1	nt	nt	nt	nt	25%	nt
O=S(=O)(NC1CC1)c1ccc(S(=O)(=O)N2CCCc3ccccc32)cc1	23%[10 µM]	7%	11µM*	1%	-9%	2
C=C1C(=O)O[C@@H]2C3OC3(C)CC/C=C(\C)CC[C@@H]12 (some centres undefined)	-12%[1.9 µM]	2%	nt	7%	nt	0
O=C(C#Cc1ccccc1)c1ccc([N+](=O)[O-])cc1	-119%	5%	7%[9.22 µM]	5%	14µM*	0
Cc1cc2nnc(SCC(=O)OC(C)C)n2c2ccccc12	-95%[10 µM]	7%	4µM*	?	22%	4
c1ccc(C2CN3CCSC3=N2)cc1 (centres undefined)	?	6%	-10%	6%	-1%	2
Cc1cc([N+](=O)[O-])c(C)cc1-c1ccc(/C=N/n2cnnc2)o1	nt	nt	nt	nt	-1%	0
O=C(CCNC(=O)c1ccccc1Cl)N/N=C\c1ccc(O)cc1	0%[10 µM]	4%	2%[9.22 µM]	8%	22µM*	-21
CCOc1ccccc1CNS(=O)(=O)c1ccc2c(c1)oc(=O)n2C	-14%	-6%	-15%	4%	-7%	3
CC(=O)NC(c1cccs1)c1cc([N+](=O)[O-])c2cccnc2c1O (centres undefined)	-56%[10 µM]	-2%	3.2µM*	8.9µM*	1%	-25
CSc1nc(NCCOCCO)c2sc3nc(-c4ccco4)c4c(c3c2n1)CCC4	-10%	63%	?	?	2%	2
CCCCn1c(=O)n(CC2CCC(C(=O)NCCCOC)CC2)c(=O)c2sccc21 (centres undefined)	nt	nt	nt	nt	9%	nt
[O-][n+]1c2c(nn1-c1ccccc1)/C(=N/O)CCC2	nt	9%	nt	13%	-3%	5
COc1ccc(C(=O)C[N+]2(C)CCOCC2)cc1	-4%[10 µM]	7.1µM*	-6%	-1%	7%	3
COc1cccc(C(=O)NC2CC3CCCC(C2)N3CC(=O)Nc2ccccc2)c1 (centres undefined)	1%	-16%	-11%	?	9%	-36*
Cc1[nH]c2ccccc2c1/C=C(\C#N)S(=O)(=O)c1ccccc1	17%	8%	12%[9.22 µM]	-8%	11%	0
O=C(Cn1ncc2c1-c1ccccc1OC2)N1CCc2ccccc21	-3%	5%	-11%	-8%	-11%	3
O=C(Nc1ccc(F)cc1F)N1CCCCCC1	nt	nt	nt	nt	4%	2
SMILES	HTT ATP protect	GoLoco inh red	HttQ103 aggreg	KDM4E inh	VDR inhibitor	Coupling enz
N#Cc1c(N)sc(=S)c2c1CCN(Cc1ccccc1)C2	1%[10 µM]	-57%	1%	?	nt	-59*
CCOc1ccc(/C=C2\CCC(C3CCCC3)C2=O)cc1 (centres undefined)	nt	nt	nt	nt	2%	1
O=C(NCC1CCCN1S(=O)(=O)c1cccs1)C(=O)Nc1ccc(F)cc1F (centres undefined)	nt	nt	nt	nt	-5%	nt
O=C1NC(=O)/C(=C\c2ccc(Sc3ccc(Cl)cc3)o2)N1	-2%	23%	-5%	-9%	-3%	1
CCOc1ccccc1NC(=O)c1ccc2c(c1)CCCN2S(C)(=O)=O	nt	nt	nt	nt	1%	nt
COc1ccc2oc(=O)cc(CN3CCN(c4ccc(F)cc4)CC3)c2c1	nt	nt	nt	nt	5%	nt
CCOC(=O)C1CCN(Cc2ccc(O)c3ncccc23)CC1	-35%	0%	-8%	8.9µM*	4%	-8
COc1cccc(-c2nc(N(C)C)c3ccccc3n2)c1	-89%	8%	nt	nt	56µM*	-9
O=C1c2c(O)cc(O)cc2OC(c2ccc(O)c(O)c2)C1O (centres undefined)	6%[1.9 µM]	-36%	nt	8.9µM*	2%	1
CCOC(=O)c1cc(CC)sc1/N=C/c1c(O)ccc2ccccc12	8%[10 µM]	-14%	29%	?	7%	-34*
Cc1c(C(=O)Nc2ccc3c(c2)OCCO3)sc2nc(-c3ccccc3)cn12	25%[10 µM]	0%	16µM*	?	20%	1
CN(C)c1ncnc2ccc(-c3cccc(C#N)c3)cc12	-85%	-7%	nt	nt	0%	8
c1ccc(CN(Cc2ccco2)C(c2ccncc2)c2nnnn2C2CCCC2)cc1 (centres undefined)	8%[10 µM]	-3%	4%	?	28µM*	-26
COc1ccccc1NC(=O)CCn1nc(-c2ccccc2)c2ccccc2c1=O	nt	nt	nt	nt	56µM*	nt
O=C(O)Cn1ncc2c1-c1ccoc1CC2	-17%	-16%	19%	?	-20%	-38*
CC[N+](CC)(CC)CCOc1cccc(OCC[N+](CC)(CC)CC)c1OCC[N+](CC)(CC)CC	-47%	10µM*	18%	-23%	9%	-1
CC1CCCCN1c1ncnc(N)c1[N+](=O)[O-] (centres undefined)	11%	-5%	10µM*	0%	1%	2
O=C(NCc1ccccc1)c1nccnc1CO	nt	nt	nt	nt	-12%	3
Clc1cccc(Cl)c1CNC1CCCC1	-8%	-25%	0.11µM*	-1%	15%	1
CC1(OC(=O)CCc2ccccc2)C(=O)C=C2C=C(c3ccc(C#N)cc3)N(Cc3ccccc3)C=C2C1=O (centres undefined)	-8%[10 µM]	-1%[14.2 µM]	26%[9.22 µM]	16µM*	-10%	-10
O=C(NN(Cc1ccccc1)Cc1ccccc1)c1ccccc1	nt	nt	nt	nt	11%	nt
Cc1ccc(OCCSc2nc3ccccc3n2CC(=O)O)cc1	nt	nt	nt	nt	-14%	8
Cc1ccc(C(OCC(C)(C)C[N+](C)(C)C)c2ccccc2)cc1 (centres undefined)	-19%	8.9µM*	-9%	4%	-4%	-2
Cc1cc(/C=C\c2ccc3cc(N(C)C)ccc3[n+]2C)c(C)n1-c1ccccc1	-93%[17.1 µM]	-19%[21.6 µM]	3.2µM*	?	nt	-18
Cc1c(C#N)c(NC(=O)CCl)n(Cc2cccs2)c1C	-9%[10 µM]	22%	20µM*	4%	-26%	3
COC(=O)COc1ccc(-c2nccc(-c3ccc(Br)cc3)n2)cc1	nt	nt	nt	nt	28µM*	-1
COCCn1c(=O)sc2ccccc2c1=O	-31%[10 µM]	-5%	4%	-5%	16µM*	0
O=S(=O)(NCCc1csc2nc(-c3ccccc3)nn12)c1ccc(Oc2ccccc2)cc1	nt	nt	nt	nt	-3%	nt
